From PubChem
Most compounds without a hit are left out; they make up all but 10% or so of the library.
BAZ2B block = blocks human BAZ2B | AlphaScreen BAZ2B-H3K14Ac peptide displacement | Potency, µM (doses to about 114 µM), inactives show at the top dose activity change, negative = inhibition, actives largely listed as inhibitors | 360,000 tested, 4.4% active; also: % is scaled to controls: 0 for no effect and ±100 for the full control effect; nearly all actives have a fitted effect of over 60% in size
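Protein-peptide AlphaScreen: BAZ2B 50 nM, b-H3K14Ac 50 nM, 1x PBS pH 7.4 + 0.01% Tween-20. Preincubation 30 min RT; cpd 30 min RT (top 110 uM); beads 20 min RT, light-protected.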
GLS inh = glutaminase GLS (human) inhibition. O94925. GLS enzymatic activity, qHTS titration. Potency, µM (titrated, usually from 45.5 µM), for the others: top-dose activity change, negative = inhibition, usual class: inhibitors. 410,000 tested, 0.21% active. AID 624170; also: % is scaled to controls: 0 for no effect and ±100 for the full control effect
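Human kidney-isoform GLS in 45 mM KH2PO4 pH 8.2, 0.02% Tween-20, with compound, started with 1mM L-Glutamine (added stock). Glutamate oxidase/HRP/Amplex red coupled fluorescence read at start and after 30 min at RT.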
JMJD2A Tudor inh = JMJD2A Tudor domain (human) inhibition. O75164. AlphaScreen JMJD2A-Tudor / H3K4me3 peptide binding. Potency, µM (top dose mostly 114 µM), inactives show at the top dose activity change, negative = inhibition, most hits filed as inhibitors. 390,000 tested, 4.4% active; also: % is scaled to controls: 0 for no effect and ±100 for the full control effect; nearly all actives have a fitted effect of over 50% in size
G9a inh = inhibitors of human histone lysine methyltransferase G9a; Q96KQ7; G9a H3K9 monomethylation, AlphaScreen, 2 h; Potency, µM (titrated, usually from 102 µM), without a hit: at the highest dose activity, negative = inhibition, most hits filed as inhibitors; 350,000 tested, 8.8% active; AID 504332; also: % is scaled to controls: 0 for no effect and ±100 for the full control effect; nearly all actives have a fitted effect of over 75% in size
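AlphaScreen detection with an anti-monomethyl H3K9 antibody quantified product after a 2 h room-temperature reaction containing 500 nM biotinylated H3K9 peptide, 20 µM SAM and 20 nM enzyme, which had been preincubated 15 min with compound.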
HP1b chromo inh = blocks HP1-beta chromodomain binding to methylated histone tails | P83916 | AlphaScreen HP1-beta / biotin-H3K9me3 peptide binding | Potency, µM (titrated, usually from 114 µM), for inactives: top-dose activity change, negative = inhibition, hits mostly inhibitors | 390,000 tested, 0.56% active | AID 540317; also: nearly all actives have a fitted effect of over 70% in size
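Compound inhibition of the preformed complex between 50 nM HP1-beta and 50 nM biotinylated H3K9me3 peptide was read by AlphaScreen. Buffer was PBS pH 7.4 with 0.01% Tween-20. Incubations ran 30 min at room temperature, with 10 ug/mL donor/acceptor beads.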
* hit, by the source's call; ? = inconclusive; . = not tested or not shown; [ ] = remark or other dose. Calls follow the shape of the dose curve; as a rule, active = well fitted curve in the direction sought with a large enough effect; inconclusive = small, poorly fitted or top-dose-only effect, or another doubt; inactive = no such curve, though single readings can be large; an effect the other way counts as inactive or inconclusive. Potency is read from the fitted curve at half-maximal effect.

SMILES | BAZ2B block | GLS inh | JMJD2A Tudor inh | G9a inh | HP1b chromo inh
Cc1ccc(NC(=O)C2C3C=CC4(CN(Cc5cccnc5)C(=O)C24)O3)cc1F (stereo unspecified) | 0.1% | 2.1% | 1.4% | 44.7µM* | 40.2%
COCc1c(Br)c(C)nc(OCC(=O)N/N=C/c2ccco2)c1C#N | 89.1µM* | -4.6% | -26.8% | ? | 26.5%
Oc1ccc(NCc2ccccc2OCc2ccc(Cl)cc2)cc1 | -24.7% | 6.6% | ? | 7.94µM* | 5.2%
Cc1ccc(C)c(-n2c(Cc3cc(=O)[nH]c(=O)[nH]3)nnc2SC(C)C)c1 | 6.6% | -0.5% | -13.8% | 50.1µM* | 91.7%
CCN(CC(=O)Nc1ccccc1C(F)(F)F)C(=O)CCc1nc2sc3c(c2c(=O)[nH]1)CCCC3 | ? | 11.0% | ? | 4.0%[59 µM] | -0.4%
Cc1cccnc1NC(=O)CCCc1c[nH]c2ccccc12 | ? | 13.1% | -17.1% | 21.8% | 39.6%
O=c1[nH]n(CCO)c(=O)c2cccnc12 | ? | 12.5% | 56.2µM* | ? | -13.6%
Fc1cccc(C[n+]2csc3ccccc32)c1 | ? | 28.1% | 79.4µM* | 11.2µM* | 18.2%
OC(CN1CCOCC1)c1ccc(F)cc1 (stereo unspecified) | 50.1µM* | 3.7% | 20µM* | -41.5% | ?
COc1ccc([C@H]2CC(=O)C=C(c3cccc(C(C)C)c3)C2)cc1OC | -22.7% | -9.8% | -22.5% | 4.3%[0.501 µM] | 33.0%
CCOC(=O)C1CCCN(Cc2ccc(OCC)cc2)C1 (stereo unspecified) | ? | 25.0% | 20µM* | 8.91µM* | ?
Cc1cccc(OCC(=O)Nc2ccc(N3CCCC3)cc2)c1C | . | ? | ? | 28.2µM* | -23.5%
Cc1ccc(CNC(=O)c2ccc(Cn3nc(C)c(Cl)c3C)o2)cc1 | 50.1µM* | 0.0% | ? | ? | 25.1%
COCc1nnc(NS(=O)(=O)c2ccc(F)cc2)s1 | -7.5% | -0.6% | 3.0% | -119.6% | 39.2%
CCN(CC)C(=O)c1sc(NC(=O)c2ccncc2)c(C(=O)OC)c1C | 10.0% | 1.3% | -7.1% | ? | -7.8%
Cc1ccc(OCc2nc(-c3ccccn3)n[nH]2)cc1 | 3.98µM* | 1.9% | 20µM* | 70.8%[59 µM] | 50.7%
CC(=O)Cc1nsc(NC(=O)C2Cc3ccccc3C(=O)O2)n1 (stereo unspecified) | -9.9% | 0.8% | -26.8% | 56.2µM* | 12.3%
COc1cc(C2C(C(=O)OC(C)C)=C(C)Nc3[nH]c(=O)[nH]c(=O)c32)ccc1O (stereo unspecified) | 11.2% | 15.1% | -12.6% | -70.1% | 45.2%
CCCc1cc(=O)oc2c3c(ccc12)OCN(Cc1ccccc1OC)C3 | -0.5% | 8.1% | 7.2% | -2.5%[59 µM] | 45.4%
CCOCCCNC(=O)Cn1ncc2c([nH]c3ccccc32)c1=O | 0.7% | 0.2% | 7.9% | -3.3%[59 µM] | 19.2%
C#CCOCCOCCOCCNc1nc(N2CCN(C(=O)[C@H](CCC(=O)O)n3cc(C(N)[C@H](C)CC)nn3)CC2)nc(N2CCN(C(=O)[C@H](CCC(=O)O)n3cc(C(N)[C@H](C)CC)nn3)CC2)n1 (stereo partly specified) | 79.4µM* | -10.0% | ? | -32.6%[12.7 µM] | -15.8%
CC(=O)NCCNc1ncnc2ccc(-c3ccccc3C#N)cc12 | . | . | . | 16.6%[0.501 µM] | .
Cc1noc(NS(=O)(=O)c2ccc(NC(=O)c3cnc4scc(C)n4c3=O)cc2)c1C | -8.1% | 1.7% | ? | 50.1µM* | 7.0%
O=C(NCc1n[nH]c(=S)n1-c1ccc(F)cc1)c1ccco1 | -7.4% | -3.7% | 22.4µM* | 22.4µM* | 28.1%
Cc1ccc(C)c(C(=O)Nc2ccncc2)c1 | -6.8% | 5.2% | -8.2% | 11.1%[0.501 µM] | 9.9%
SMILES | BAZ2B block | GLS inh | JMJD2A Tudor inh | G9a inh | HP1b chromo inh
O=c1c(C=Nc2cccc(C(F)(F)F)c2)c[nH]n1-c1cccc(Cl)n1 | ? | -5.7% | 39.8µM* | 50.1µM* | -4.7%
Cc1ccccc1Nc1nnc(SCC(=O)NC(=O)NCc2ccco2)s1 | -37.4% | ? | ? | 35.5µM* | -5.2%
O=C(CSc1nncs1)NC(=O)NCc1ccco1 | . | -0.5% | -18.5% | -32.2% | 19.0%
O=C(CCc1n[nH]c(=O)[nH]c1=O)Nc1cccc([N+](=O)[O-])c1 | . | 0.3% | ? | 50.1µM* | 23.7%
C/C(=N\NC(=O)Cc1cccn1C)c1ccc2ccccc2c1 | ? | 23.0% | ? | 70.8µM* | -1.9%
Nc1ccn([C@@H]2O[C@H](CNCc3cnc(N4CCOCC4)s3)[C@@H](O)[C@H]2O)c(=O)n1 | . | -5.1% | . | . | .
CCOc1ccc(S(=O)(=O)NCCC(=O)N(C)CC(=O)Nc2ccc(N3CCOCC3)cc2)cc1 | -3.1% | 25.8% | -13.6% | 35.5µM* | 7.1%
Cc1ccc(NC(=O)c2ccc(NC(=O)N3CCSc4nc(C)cc(C)c43)cc2)c(Cl)c1 | -8.7% | -13.2% | -2.8% | -34.3%[59 µM] | 15.1%
COc1ccc(C2C=C(c3ccc(F)cc3)Nc3nc(-c4ccc(Cl)cc4)nn32)cc1 (stereo unspecified) | -0.9% | -28.8% | -33.9% | -12.6%[59 µM] | 68.1%
CC(C)c1ccc(C2C(C(=O)c3ccco3)=C(O)C(=O)N2CCN2CCOCC2)cc1 (stereo unspecified) | -6.7% | 7.8% | -11.6% | 50.1µM* | 30.5%
O=[N+]([O-])c1ccc(/C=N/Nc2ncc(-c3ccccc3)cn2)cc1 | -19.4% | -0.5% | -9.0%[11.4 µM] | -30.4% | 3.1%
CCC(=O)c1ccc(Oc2ccc(C(=O)c3ccc(C)cc3)cc2[N+](=O)[O-])cc1 | -29.2% | 6.5% | -15.2% | -49.7%[59 µM] | -6.7%
CC(C)NC(=O)COC(=O)/C=C/c1ccco1 | ? | -10.6% | -24.3% | -18.3%[59 µM] | 0.8%
COc1ccc(C2=CSC(/N=C/c3ccc(F)cc3)=NN2)cc1 | 1.0%[57.1 µM] | ? | ? | 25.1µM* | ?
CC(=O)Nc1cccc(NC(=O)CSc2cn(CC(=O)N3CCCCCC3)c3ccccc23)c1 | -8.7% | 8.3% | -14.3% | -34.0%[59 µM] | 26.6%
OC(Cc1cccc(Br)c1)c1ncc(-c2cccc(C(F)(F)F)c2)[nH]1 (stereo unspecified) | . | 0.2% | . | . | .
COC(=O)n1c(=O)oc2ccccc21 | -5.9% | 1.7% | -12.3% | -18.4%[59 µM] | 26.0%
Cc1cccc(C)c1NC(=S)NC(=O)c1cccc(Cl)c1 | . | 27.3% | . | . | .
CN1/C(=C\C(=O)COc2ccc3c(c2)OCO3)C(C)(C)c2ccccc21 | 28.2µM* | 3.6% | ? | ? | ?
Cc1cc(C)c2cc(CN(CCN3CCCC3)C(=O)Nc3ccc(F)cc3)c(=O)[nH]c2c1 | -30.0% | 10.1% | -24.8% | ? | 7.8%
